# Experimental data reported in PubChem BioAssay (Tox21).
# Where “and” joins values, the source holds several entries; their conditions need not be identical. Equal entries are not always repeated. Unmarked numbers belong to inactive results. Records with an inconclusive call do not appear. A call without a number means that no potency is given here. Calls of active or inactive are those of the source. The call rests on the fitted dose curve; in most records, active means well fitted curve in the direction sought with a large enough effect in the repeat runs; inconclusive means weak or mixed curves; inactive means no such curve, though single readings can be large; an effect the other way counts as inactive or inconclusive.
# Tests used:
# [1] = qHTS RealTime-Glo MT Cell Viability Assay in HEK293 cells - 16 hour (AID 1224872); further: nearly all actives have a fitted effect of over 50% in size; further: potency means the concentration at half of the fitted maximal effect
# Outline: (§1)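 HEK293 cells seeded with NanoLuc/prosubstrate reagent, rested 5 h at 37 C, then dosed and kept at 37 C up to 40 h. Nonlytic real-time luminescence from viable cells read at 0, 8, 16, 24, 32 and 40 h.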
# [2] = qHTS RealTime-Glo MT Cell Viability Assay in HepG2 cells - 8 hour (AID 1224873); further: nearly all actives have a fitted effect of over 55% in size; further: potency means the concentration at half of the fitted maximal effect
# Outline: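 HepG2 cells mixed with RealTime-Glo MT reagents (NanoLuc plus cell-permeant prosubstrate) were seeded at 600 cells/well, incubated 5 h at 37 C/5% CO2, then pinned with compounds in DMSO; nonlytic luminescence tracked viability during 40 h treatment.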
# [3] = qHTS RealTime-Glo MT Cell Viability Assay in HEK293 cells - 40 hour (AID 1224874); details: RealTime-Glo luminescence; max response: hits give low values; further: nearly all actives have a fitted effect of over 50% in size; further: potency means the concentration at half of the fitted maximal effect
# Outline: (§2)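 Cells were seeded together with NanoLuc luciferase and a prosubstrate that viable cells reduce to a luciferase substrate. After a 5 h incubation at 37 C/5% CO2, compounds were added and luminescence was measured repeatedly during 40 h of treatment.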
# [4] = A CellTox Green Cytotoxicity Assay to monitor cytotoxicity in HEK293 cells - 24 hour (AID 1224875); further: nearly all actives have a fitted effect of over 45% in size; further: potency means the concentration at half of the fitted maximal effect
# Outline: (§3)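 Nonlytic real-time cytotoxicity: HEK293 + CellTox Green reagent plated, 5 h preincubation, pintool compound addition (23 nL in DMSO), 37 C for 40 h, fluorescence measured at successive time points.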
# [5] = A CellTox Green Cytotoxicity Assay to monitor cytotoxicity in HepG2 cells - 16 hour (AID 1224876); further: nearly all actives have a fitted effect of over 45% in size; further: potency means the concentration at half of the fitted maximal effect
# Outline: (§4)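 Read-out is fluorescence of a cyanine dye excluded from live cells that stains DNA of dead HepG2 cells, with signal proportional to cytotoxicity. Plates were read at 0, 8, 16, 24, 32 and 40 h after compound addition.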
# [6] = qHTS RealTime-Glo MT Cell Viability Assay in HepG2 cells - 32 hour (AID 1224877); further: nearly all actives have a fitted effect of over 55% in size; further: potency means the concentration at half of the fitted maximal effect
# Outline: (§5)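 HepG2 cells (600/well) were dispensed with RealTime-Glo reagents, incubated 5 h at 37 °C, then treated with compounds in DMSO for up to 40 h. Nonlytic NanoLuc luminescence reflecting viable cells was read at each stated time point.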
# [7] = A CellTox Green Cytotoxicity Assay to monitor cytotoxicity in HepG2 cells - 24 hour (AID 1224878); further: nearly all actives have a fitted effect of over 45% in size; further: potency means the concentration at half of the fitted maximal effect
# Outline: as §4
# [8] = A CellTox Green Cytotoxicity Assay to monitor cytotoxicity in HepG2 cells - 40 hour (AID 1224879); further: nearly all actives have a fitted effect of over 40% in size; further: potency means the concentration at half of the fitted maximal effect
# Outline: as §4
# [9] = qHTS RealTime-Glo MT Cell Viability Assay in HEK293 cells - 0 hour (AID 1224880); further: top concentration of the series differs between compounds; nearly all actives have a fitted effect of over 45% in size
# Outline: as §2
# [10] = A CellTox Green Cytotoxicity Assay to monitor cytotoxicity in HepG2 cells - 0 hour (AID 1224882); further: nearly all actives have a fitted effect of over 35% in size
# Outline: as §4
# [11] = A CellTox Green Cytotoxicity Assay to monitor cytotoxicity in HepG2 cells - 32 hour (AID 1224883); further: nearly all actives have a fitted effect of over 50% in size; further: potency means the concentration at half of the fitted maximal effect
# Outline: as §4
# [12] = A CellTox Green Cytotoxicity Assay to monitor cytotoxicity in HEK293 cells - 8 hour (AID 1224884); further: nearly all actives have a fitted effect of over 35% in size; further: potency means the concentration at half of the fitted maximal effect
# Outline: as §3
# [13] = qHTS RealTime-Glo MT Cell Viability Assay in HepG2 cells - 16 hour (AID 1224885); further: nearly all actives have a fitted effect of over 50% in size; further: potency means the concentration at half of the fitted maximal effect
# Outline: as §5
# [14] = qHTS RealTime-Glo MT Cell Viability Assay in HEK293 cells - 24 hour (AID 1224886); further: nearly all actives have a fitted effect of over 50% in size; further: potency means the concentration at half of the fitted maximal effect
# Outline: as §1
# [15] = qHTS RealTime-Glo MT Cell Viability Assay in HEK293 cells - 8 hour (AID 1224887); further: nearly all actives have a fitted effect of over 50% in size; further: potency means the concentration at half of the fitted maximal effect
# Outline: as §2
# [16] = qHTS RealTime-Glo MT Cell Viability Assay in HepG2 cells - 0 hour (AID 1224889); further: nearly all actives have a fitted effect of over 50% in size
# Outline: as §5
# [17] = A CellTox Green Cytotoxicity Assay to monitor cytotoxicity in HepG2 cells - 8 hour (AID 1224890); further: nearly all actives have a fitted effect of over 45% in size; further: potency means the concentration at half of the fitted maximal effect
# Outline: as §4
# [18] = qHTS assay to identify small molecule antagonists of the estrogen receptor alpha (ER-alpha) signaling pathway using the BG1 cell line in the presence of 0.1 nM 17-beta-estradiol - cell viability counter screen (AID 1259241); further: nearly all actives have a fitted effect of over 40% in size
# Outline: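 Cells were plated and left 24 hr, compounds in DMSO were pinned in, 17beta-estradiol was added to 0.1 nM final, and after 22 hr CellTiter-Fluor reagent was added for 30 min before fluorescence was read.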
# [19] = A CellTox Green Cytotoxicity Assay to monitor cytotoxicity in HEK293 cells - 32 hour (AID 1224881); further: nearly all actives have a fitted effect of over 40% in size; further: potency means the concentration at half of the fitted maximal effect
# Outline: as §3
# [20] = A CellTox Green Cytotoxicity Assay to monitor cytotoxicity in HEK293 cells - 16 hour (AID 1224888); further: nearly all actives have a fitted effect of over 35% in size; further: potency means the concentration at half of the fitted maximal effect
# Outline: as §3
structure (smiles),measurement,setting,value
C1CCC(SSC2CCCCC2)CC1,Potency,[1],inactive
same,Potency,[2],inactive
same,max response,[3],-7.62%
same,Potency,[4],inactive
same,Potency,[5],inactive
same,Potency,[6],inactive
same,Potency,[7],inactive
same,Potency,[8],inactive
same,Potency,[9],inactive
same,Potency,[10],inactive
same,Potency,[11],inactive
same,Potency,[12],inactive
same,Potency,[13],inactive
same,Potency,[14],inactive
same,Potency,[15],inactive
same,Potency,[16],inactive
same,Potency,[17],inactive
same,Potency,[18],inactive
Cc1c(C)c2c(c(C)c1OC(=O)c1cccnc1)CC[C@@](C)(CCC[C@H](C)CCC[C@H](C)CCCC(C)C)O2,Potency,[1],inactive
same,Potency,[2],inactive
same,max response,[3],-1.07%
same,Potency,[4],inactive
same,Potency,[5],inactive
same,Potency,[7],inactive
same,Potency,[8],inactive
same,Potency,[9],inactive
same,Potency,[19],inactive
same,Potency,[10],inactive
same,Potency,[11],inactive
same,Potency,[12],inactive
same,Potency,[13],inactive
same,Potency,[14],inactive
same,Potency,[15],inactive
same,Potency,[20],inactive
same,Potency,[16],inactive
same,Potency,[17],inactive
O=C(O)Cc1ccccc1Nc1c(Cl)cccc1Cl,Potency,[1],inactive
same,Potency,[2],inactive
same,max response,[3],15.1% and 6.54%
same,Potency,[4],inactive
same,Potency,[5],inactive
same,Potency,[7],inactive
same,Potency,[8],inactive
same,Potency,[9],inactive
same,Potency,[19],inactive
same,Potency,[10],inactive
same,Potency,[11],inactive
same,Potency,[12],inactive
same,Potency,[13],inactive
same,Potency,[14],inactive
same,Potency,[15],inactive
same,Potency,[20],inactive
same,Potency,[16],inactive
same,Potency,[17],inactive
same,Potency,[18],inactive
c1cnccn1,Potency,[1],inactive
same,Potency,[2],inactive
same,max response,[3],2.57%
same,Potency,[4],inactive
same,Potency,[5],inactive
same,Potency,[6],inactive
same,Potency,[7],inactive
same,Potency,[8],inactive
same,Potency,[19],inactive
same,Potency,[10],inactive
same,Potency,[11],inactive
same,Potency,[12],inactive
same,Potency,[13],inactive
same,Potency,[14],inactive
same,Potency,[15],inactive
same,Potency,[16],inactive
same,Potency,[17],inactive
same,Potency,[18],inactive
Nc1nc(-c2ccccc2)cs1,Potency,[1],inactive
same,Potency,[2],inactive
same,max response,[3],-6.02%
same,Potency,[4],inactive
same,Potency,[5],inactive
same,Potency,[7],inactive
same,Potency,[8],inactive
same,Potency,[9],inactive
same,Potency,[19],inactive
same,Potency,[10],inactive
same,Potency,[11],inactive
same,Potency,[12],inactive
same,Potency,[13],inactive
same,Potency,[15],inactive
same,Potency,[16],inactive
same,Potency,[17],inactive
same,Potency,[18],inactive
CN(C)Cc1ccccc1O,Potency,[1],inactive
same,Potency,[2],inactive
same,max response,[3],3.13%
same,Potency,[4],inactive
same,Potency,[5],inactive
same,Potency,[6],inactive
same,Potency,[7],inactive
same,Potency,[8],inactive
same,Potency,[10],inactive
same,Potency,[11],inactive
same,Potency,[12],inactive
same,Potency,[13],inactive
same,Potency,[14],inactive
same,Potency,[15],inactive
same,Potency,[20],inactive
same,Potency,[17],inactive
same,Potency,[18],inactive
O=[N+]([O-])c1ccc(F)c(Cl)c1,Potency,[1],inactive
same,Potency,[2],inactive
same,max response,[3],14.6%
same,Potency,[4],inactive
same,Potency,[5],inactive
same,Potency,[7],inactive
same,Potency,[8],inactive
same,Potency,[9],inactive
same,Potency,[19],inactive
same,Potency,[10],inactive
same,Potency,[11],inactive
same,Potency,[12],inactive
same,Potency,[13],inactive
same,Potency,[14],inactive
same,Potency,[15],inactive
same,Potency,[20],inactive
same,Potency,[16],inactive
same,Potency,[17],inactive
CC(N=C(NC#N)Nc1ccncc1)C(C)(C)C (stereo not given),Potency,[1],inactive
same,Potency,[2],inactive
same,max response,[3],-0.652%
same,Potency,[4],inactive
same,Potency,[5],inactive
same,Potency,[6],inactive
same,Potency,[7],inactive
same,Potency,[8],inactive
same,Potency,[10],inactive
same,Potency,[11],inactive
same,Potency,[12],inactive
same,Potency,[13],inactive
same,Potency,[14],inactive
same,Potency,[15],inactive
same,Potency,[16],inactive
same,Potency,[17],inactive
same,Potency,[18],inactive
CCCCC(CC)CN1CN(CC(CC)CCCC)CC(C)(N)C1 (stereo not given),Potency,[1],9.52 µM (active)
same,Potency,[2],19 µM (active)
same,Potency,[3],9.52 µM (active)
same,Potency,[4],10.7 µM (active)
same,Potency,[5],19 µM (active)
same,Potency,[6],16.9 µM (active)
same,Potency,[7],19 µM (active)
same,Potency,[8],19 µM (active)
same,Potency,[19],10.7 µM (active)
same,Potency,[10],inactive
same,Potency,[11],19 µM (active)
same,Potency,[12],15.1 µM (active)
same,Potency,[13],19 µM (active)
same,Potency,[14],8.49 µM (active)
same,Potency,[15],10.7 µM (active)
same,Potency,[20],13.4 µM (active)
same,Potency,[17],21.3 µM (active)
same,Potency,[18],inactive
CC1(C)[C@@H](O)CC[C@]2(C)[C@H]3C(=O)C=C4[C@@H]5C[C@@](C)(C(=O)O)CC[C@]5(C)CC[C@@]4(C)[C@]3(C)CC[C@@H]12,Potency,[1],inactive
same,Potency,[2],inactive
same,max response,[3],13.7%
same,Potency,[4],inactive
same,Potency,[5],inactive
same,Potency,[6],inactive
same,Potency,[9],inactive
same,Potency,[19],inactive
same,Potency,[10],inactive
same,Potency,[12],inactive
same,Potency,[13],inactive
same,Potency,[14],inactive
same,Potency,[15],inactive
same,Potency,[20],inactive
same,Potency,[16],inactive
same,Potency,[17],inactive
same,Potency,[18],inactive
Cc1cc(C(C)(C)C)cc(C)c1CC1=NCCN1,Potency,[1],inactive
same,Potency,[2],inactive
same,max response,[3],-8.22%
same,Potency,[4],inactive
same,Potency,[5],inactive
same,Potency,[6],inactive
same,Potency,[7],inactive
same,Potency,[8],inactive
same,Potency,[9],inactive
same,Potency,[10],inactive
same,Potency,[11],inactive
same,Potency,[12],inactive
same,Potency,[13],inactive
same,Potency,[14],inactive
same,Potency,[15],inactive
same,Potency,[20],inactive
same,Potency,[17],inactive
same,Potency,[18],inactive
CN1CCN2c3ccccc3Cc3ccccc3C2C1 (stereo not given),Potency,[1],inactive
same,Potency,[2],inactive
same,max response,[3],-5.98%
same,Potency,[4],inactive
same,Potency,[5],inactive
same,Potency,[6],inactive
same,Potency,[19],inactive
same,Potency,[10],inactive
same,Potency,[12],inactive
same,Potency,[13],inactive
same,Potency,[15],inactive
same,Potency,[20],inactive
same,Potency,[16],inactive
same,Potency,[17],inactive
same,Potency,[18],inactive
